According to paper PMC11995724, “Antibiotic target discovery by integrated phenotypic and activity-based profiling of electrophilic fragments” (Cell chemical biology, 2025):
The whole screen tested about 3,200 compounds, of which about 75 (2%) showed an effect of 50% or more. Many of the other results were omitted from the sample, so strong results are more common in it than they were.

Each compound was assayed on T1, S. aureus MSSA476. Details: relative growth, OD600, TSB; 25 µM; inhibitor.
T1 construct: MSSA476
Parameters: species or system S. aureus MSSA476 (TSB) or V. cholerae SAD30 (LB); 384-well bacterial growth screen at 25 uM, OD600 relative to DMSO control
For `Cc1cc(C(=O)CCl)c(C)n1-c1ccccc1` [10-L20, 2-chloro-1-(2,5-dimethyl-1-phenyl-1H-pyrrol-3-yl)ethan-1-one], the “% of control remaining” value was 127.188%.
In the case of `CCn1cc(S(=O)(=O)N2CCSSCC2)cn1` [10-N19, 5-[(1-ethyl-1H-pyrazol-4-yl)sulfonyl]-1,2,5-dithiazepane], the “% of control remaining” value is reported as 97.1875%.
With `O=C(CCl)c1sccc1Cl` [10-K11, 2-chloro-1-(3-chlorothiophen-2-yl)ethan-1-one] the “% of control remaining” value was 10.3125%.
For `O=C(CCl)c1ccc(F)c(F)c1` [10-L13, 2-chloro-1-(3,4-difluorophenyl)ethan-1-one], the “% of control remaining” value was 110.313%.
With `Cc1cc(C(=O)CCl)c(C)n1-c1ccon1` [10-F06, 2-chloro-1-[2,5-dimethyl-1-(1,2-oxazol-3-yl)-1H-pyrrol-3-yl]ethan-1-one] the “% of control remaining” value was 106.875%.
`N#CC(=Cc1ccccc1)C(=O)NC1CCCCCCC1` [8-G17, 2-cyano-N-cyclooctyl-3-phenylprop-2-enamide] was tested, and the “% of control remaining” value was 98.9212%.
`Cn1ccnc1C(=O)CCl` [10-C15, 2-chloro-1-(1-methyl-1H-imidazol-2-yl)ethan-1-one] was tested, and the “% of control remaining” value was 93.75%.
With `COC(=O)c1cccc(C(=O)CCl)c1` [10-I11, methyl 3-(2-chloroacetyl)benzoate] the “% of control remaining” value was 61.5625%.
For `O=C(CCl)NC1CC(=O)N(c2cccc(C(F)(F)F)c2)C1` (centres unmarked) [5-E09, 2-chloro-N-{5-oxo-1-[3-(trifluoromethyl)phenyl]pyrrolidin-3-yl}acetamide], the “% of control remaining” value was 113.661%.
In the case of `O=C(CCl)N1N=C(c2cccc(F)c2)CC1c1cccs1` (stereo not drawn) [4-E22, 2-chloro-1-[3-(3-fluorophenyl)-5-(thiophen-2-yl)-4,5-dihydro-1H-pyrazol-1-yl]ethan-1-one], the “% of control remaining” value is reported as 121.582%.
For `CCCC(=O)Nc1ccc(C(=O)C(C)Cl)cc1` (centres unmarked) [10-O06, N-[4-(2-chloropropanoyl)phenyl]butanamide], the “% of control remaining” value was 121.875%.
`CC(Cl)C(=O)N1CCNC(=O)C1Cc1nc2ccccc2o1` (centres unmarked) [6-P03, 3-[(1,3-benzoxazol-2-yl)methyl]-4-(2-chloropropanoyl)piperazin-2-one] was tested, and the “% of control remaining” value was 97.3171%.
In the case of `C=CC(=O)N(C)c1ccccc1C(=O)NC` [2-O18, N-methyl-2-(N-methylprop-2-enamido)benzamide], the “% of control remaining” value is reported as 115.231%.
For `C/C(O)=C(\C#N)C(=O)Nc1ccc(-c2ccccc2Cl)cc1` [9-P22, (2Z)-N-{2'-chloro-[1,1'-biphenyl]-4-yl}-2-cyano-3-hydroxybut-2-enamide], the “% of control remaining” value was 50.9363%.
For `Cc1ccc(C=C(C#N)C(=O)NCc2ccco2)o1` [8-P19, 2-cyano-N-[(furan-2-yl)methyl]-3-(5-methylfuran-2-yl)prop-2-enamide], the “% of control remaining” value was 89.6266%.
`CCN(CC)C(=O)c1ccc(NC(=O)CCl)cc1` [4-C05, 4-(2-chloroacetamido)-N,N-diethylbenzamide] was tested, and the “% of control remaining” value was 84.9929%.
With `O=C1C=CC(=O)N1c1ccc(SC(F)F)cc1` [10-A18, 1-{4-[(difluoromethyl)sulfanyl]phenyl}-2,5-dihydro-1H-pyrrole-2,5-dione] the “% of control remaining” value was 29.6875%.
With `Cc1ccc(C2=NN(C(=O)CCl)C(c3cccs3)C2)cc1` (centres unmarked) [4-O22, 2-chloro-1-[3-(4-methylphenyl)-5-(thiophen-2-yl)-4,5-dihydro-1H-pyrazol-1-yl]ethan-1-one] the “% of control remaining” value was 88.0419%.
For `N#CC(=Cc1cc2ccccc2o1)C(=O)NCc1ccco1` [9-O08, 3-(1-benzofuran-2-yl)-2-cyano-N-[(furan-2-yl)methyl]prop-2-enamide], the “% of control remaining” value was 115.056%.
For `CC(Cl)C(=O)Nc1ccc(S(N)(=O)=O)cc1` (centres unmarked) [6-B06, 2-chloro-N-(4-sulfamoylphenyl)propanamide], the “% of control remaining” value was 82.2927%.
`O=C1CCc2cc(C(=O)CCl)c(F)cc2N1` [10-O20, 6-(2-chloroacetyl)-7-fluoro-1,2,3,4-tetrahydroquinolin-2-one] was tested, and the “% of control remaining” value was 3.75%.
With `N#CC(=Cc1ccc(F)c(F)c1)C(=O)NC1CCCCC1` [9-J22, 2-cyano-N-cyclohexyl-3-(3,4-difluorophenyl)prop-2-enamide] the “% of control remaining” value was 94.0824%.
In the case of `C=CC(=O)N(CC)CC(=O)N1CCCC(F)(F)C1` [2-G14, N-[2-(3,3-difluoropiperidin-1-yl)-2-oxoethyl]-N-ethylprop-2-enamide], the “% of control remaining” value is reported as 112.446%.
In the case of `O=C(CCl)N1CCOc2c1cccc2C(F)(F)F` [5-G08, 2-chloro-1-[8-(trifluoromethyl)-3,4-dihydro-2H-1,4-benzoxazin-4-yl]ethan-1-one], the “% of control remaining” value is reported as 0.3643%.
`CC(C)CC(=O)Nc1ccc(C(=O)CCl)cc1` [10-N06, N-[4-(2-chloroacetyl)phenyl]-3-methylbutanamide] was tested, and the “% of control remaining” value was 1.25%.
In the case of `Cl.O=C(CCl)NC1CCN(Cc2cscn2)CC1` [7-H04, 2-chloro-N-{1-[(1,3-thiazol-4-yl)methyl]piperidin-4-yl}acetamide hydrochloride], the “% of control remaining” value is reported as 88.2261%.
`CC(=O)N(C)Cc1ccc(C(=O)CCl)cc1` [10-H04, N-{[4-(2-chloroacetyl)phenyl]methyl}-N-methylacetamide] was tested, and the “% of control remaining” value was 111.875%.
`N#CC(C(=O)Nc1ccc(Cl)cc1)=C(S)Nc1ccccc1` [8-H22, N-(4-chlorophenyl)-2-cyano-3-(phenylamino)-3-sulfanylprop-2-enamide] was tested, and the “% of control remaining” value was 74.3568%.
`CC(=O)c1ccc(NC(=O)CCl)cc1` [4-G07, N-(4-acetylphenyl)-2-chloroacetamide] was tested, and the “% of control remaining” value was 93.7589%.
